{"source": "the antibiotic and cytotoxicity screens of Wong et al. (2023)", "note": "The whole screen tested about 39,000 compounds, of which about 3,300 (8.5%) were called active. Only a selection was taken, and actives are over-represented in it overall.", "data": [{"test_system": "HepG2", "assay": "cytotoxicity call (relative viability < 0.9)", "conditions": "10 µM", "values": [{"smiles": "COc1ccccc1NC(=O)N(C)C[C@@H]1Oc2ncc(C#CC(C)C)cc2C(=O)N([C@H](C)CO)C[C@H]1C", "cytotoxicity call": "inactive"}, {"smiles": "Cc1noc(C)c1NC(=O)Nc1ccc2c(c1)C(=O)N([C@@H](C)CO)C[C@H](C)[C@@H](CN(C)Cc1ccc(Cl)c(Cl)c1)OCCCC[C@@H](C)O2", "cytotoxicity call": "active"}, {"smiles": "Cc1ccc(S(=O)(=O)N(C)C[C@H]2Oc3ccc(NC(=O)Nc4ccc(C(F)(F)F)cc4)cc3C(=O)N([C@@H](C)CO)C[C@@H]2C)cc1", "cytotoxicity call": "inactive"}, {"smiles": "Cn1cccc1CNCCCN1CCOCC1", "cytotoxicity call": "inactive"}, {"smiles": "COc1ccc(NC(=O)Nc2ccc3c(c2)[C@H]2C[C@H](CC(=O)NCC(F)(F)F)O[C@H](CO)[C@H]2O3)cc1", "cytotoxicity call": "inactive"}, {"smiles": "COc1ccc(S(=O)(=O)N(C)C[C@@H]2Oc3ccc(NS(=O)(=O)c4ccccc4)cc3CC(=O)N([C@@H](C)CO)C[C@H]2C)cc1", "cytotoxicity call": "active"}, {"smiles": "COc1ccc(S(=O)(=O)Nc2cccc3c2O[C@H](CN(C)Cc2ccc(-c4ccccc4)cc2)[C@@H](C)CN([C@H](C)CO)C3=O)cc1", "cytotoxicity call": "active"}, {"smiles": "COc1cccc2c1C(=O)c1c(O)c3c(c(O)c1C2=O)CC(O)(C(=O)CO)CC3OC1CC(N)C(O)C(C)O1", "note": "(stereo not drawn) [listing 1 of 2 here]", "cytotoxicity call": "active"}, {"smiles": "Cc1noc(C)c1NC(=O)Nc1ccc2c(c1)CC(=O)N([C@@H](C)CO)C[C@@H](C)[C@@H](CN(C)Cc1ccc(C(=O)Nc3ccccc3N)cc1)O2", "cytotoxicity call": "inactive"}, {"smiles": "Cn1nnnc1SCC(=O)NC(C)(C)C", "cytotoxicity call": "inactive"}, {"smiles": "CC(=O)c1ccn[nH]1", "cytotoxicity call": "inactive"}, {"smiles": "COc1ccc2c(c1)OCC(=Cc1ccc(OC)c(O)c1)C2=O", "cytotoxicity call": "active"}, {"smiles": "COc1cccc(S(=O)(=O)N2C[C@H](O)COC[C@@H]3O[C@H](CC(=O)NCCCN4CCOCC4)CC[C@H]32)c1", "cytotoxicity call": "inactive"}, {"smiles": "COc1ccc(S(=O)(=O)N(C)C[C@H]2Oc3ccc(NC(=O)Cn4cnnn4)cc3C(=O)N([C@@H](C)CO)C[C@H]2C)cc1", "cytotoxicity call": "inactive"}, {"smiles": "CCNC(=O)C[C@H]1C=C[C@@H](NC(=O)C2CCOCC2)[C@@H](CO)O1", "cytotoxicity call": "inactive"}, {"smiles": "C[C@H]1CN([C@@H](C)CO)C(=O)c2cc(NC(=O)CCC(F)(F)F)ccc2O[C@H]1CN(C)C(=O)Nc1ccc(C(F)(F)F)cc1", "cytotoxicity call": "active"}, {"smiles": "CC1=NCCN1", "cytotoxicity call": "inactive"}, {"smiles": "CC(C)NC(=O)N(C)C[C@H]1Oc2c(NC(=O)NC3CCCCC3)cccc2C(=O)N([C@H](C)CO)C[C@H]1C", "cytotoxicity call": "inactive"}, {"smiles": "COc1ccc(N(C(=O)CCl)[C@@H](C(=O)NCCc2ccccc2)c2ccc(Cl)s2)cc1Cl", "cytotoxicity call": "active"}, {"smiles": "OC[C@H]1CC[C@@H]2O[C@H](CCc3ccc(C#Cc4ccccc4)cc3)[C@H](n3cc(-c4ccccc4)nn3)C[C@@H]2O1", "cytotoxicity call": "inactive"}, {"smiles": "Cc1[nH]c2ncnn2c(=O)c1NS(C)(=O)=O", "cytotoxicity call": "inactive"}, {"smiles": "C[C@@H]1CCCCO[C@@H](CN(C)C(=O)Nc2ccccc2)[C@@H](C)CN([C@H](C)CO)C(=O)c2cc(NC(=O)CCCCCC(=O)Nc3ccccc3N)ccc2O1", "cytotoxicity call": "inactive"}, {"smiles": "C[C@H]1CN([C@@H](C)CO)C(=O)c2cc(NC(=O)Nc3ccc(C(F)(F)F)cc3)ccc2O[C@H]1CN(C)Cc1ccccc1", "cytotoxicity call": "active"}, {"smiles": "Nc1nc(=O)c2nc(CNc3ccc(C(=O)NC(CCC(=O)O)C(=O)O)cc3)cnc2[nH]1", "note": "(stereo not drawn)", "cytotoxicity call": "inactive"}, {"smiles": "CCCCCCCCCCCCC[N+](C)(C)Cc1ccccc1.O.[Cl-]", "cytotoxicity call": "active"}, {"smiles": "CCCNS(=O)(=O)c1c[nH]c(C(=O)OC)c1", "cytotoxicity call": "inactive"}, {"smiles": "C[C@H]1CN([C@@H](C)CO)S(=O)(=O)c2ccc(C#Cc3cccnc3)cc2O[C@H]1CN(C)C(=O)Nc1ccc2c(c1)OCO2", "cytotoxicity call": "inactive"}, {"smiles": "C[C@H](CO)N1C[C@H](C)[C@@H](CN(C)Cc2ccc3c(c2)OCO3)Oc2ccc(NC(=O)CCN3CCOCC3)cc2CC1=O", "cytotoxicity call": "inactive"}, {"smiles": "CC(C)(C)OC(=O)CC[C@]12N=C(c3ccc(OCCCO)cc3)O[C@H]1c1ccccc1CN(Cc1ccccc1)C2=O", "cytotoxicity call": "inactive"}, {"smiles": "C[C@H]1CN([C@@H](C)CO)C(=O)c2cccc(NC(=O)Nc3ccccc3)c2O[C@@H]1CN(C)Cc1ccc(Oc2ccccc2)cc1", "cytotoxicity call": "inactive"}, {"smiles": "C[C@H]1CN([C@@H](C)CO)C(=O)c2cc(C#CC3(O)CCCC3)cnc2O[C@@H]1CN(C)C(=O)Nc1ccc2c(c1)OCO2", "cytotoxicity call": "inactive"}, {"smiles": "Cc1ccc(S(=O)(=O)N(C)C[C@H]2Oc3ncc(C#CCC(C)C)cc3C(=O)N([C@@H](C)CO)C[C@@H]2C)cc1", "cytotoxicity call": "inactive"}, {"smiles": "C[C@H](CO)N1C[C@H](C)[C@@H](CN(C)Cc2ccc(Cl)c(Cl)c2)Oc2ccc(NC(=O)Nc3ccc(C(F)(F)F)cc3)cc2C1=O", "cytotoxicity call": "active"}, {"smiles": "Cc1ccc(S(=O)(=O)Nc2cccc3c2O[C@H](CN(C)S(=O)(=O)c2cn(C)cn2)[C@@H](C)CN([C@@H](C)CO)C3=O)cc1", "cytotoxicity call": "inactive"}, {"smiles": "CCOC(=O)CSc1nc(=O)cc(C)[nH]1", "cytotoxicity call": "inactive"}, {"smiles": "C[C@@H]1O[C@@H](O[C@@H]2[C@@H](O)[C@H](C)O[C@@H](OC[C@H]3O[C@@H](Oc4c(-c5ccc(O)cc5)oc5cc(O)cc(O)c5c4=O)[C@H](O)[C@@H](O)[C@H]3O)[C@@H]2O)[C@H](O)[C@H](O)[C@H]1O", "cytotoxicity call": "inactive"}, {"smiles": "C[C@@H]1CCCCO[C@H](CN(C)Cc2ccc(Cl)c(Cl)c2)[C@@H](C)CN([C@@H](C)CO)C(=O)c2cc(NC(=O)Nc3ccc(C(F)(F)F)cc3)ccc2O1", "cytotoxicity call": "active"}, {"smiles": "CO[C@H]1CN(C)C(=O)c2cc(NC(=O)C3CC3)ccc2OC[C@H](C)N(C(=O)CN2CCOCC2)C[C@@H]1C", "cytotoxicity call": "inactive"}, {"smiles": "C[C@@H]1CN([C@H](C)CO)C(=O)c2cc(NC(=O)CCN3CCOCC3)ccc2O[C@@H]1CN(C)C(=O)Nc1ccc2c(c1)OCO2", "cytotoxicity call": "inactive"}, {"smiles": "COc1cccc2c1C(=O)c1c(O)c3c(c(O)c1C2=O)CC(O)(C(=O)CO)CC3OC1CC(N)C(O)C(C)O1", "note": "(stereo not drawn) [listing 2 of 2 here]", "cytotoxicity call": "active"}, {"smiles": "COc1ccc(C#Cc2ccc3c(c2)[C@]2(C(=O)N3)[C@H](c3ccccc3OCCO)N3[C@H](c4ccccc4)[C@H](c4ccccc4)OC(=O)[C@H]3[C@@H]2C(=O)N2CCN(c3ncccn3)CC2)cc1", "cytotoxicity call": "active"}, {"smiles": "O=C(OC1Cc2c(O)cc(O)cc2OC1c1cc(O)c(=O)c2c(O)c(O)cc(C3Oc4cc(O)cc(O)c4CC3O)c2c1)c1cc(O)c(O)c(O)c1", "note": "(stereo not drawn)", "cytotoxicity call": "inactive"}, {"smiles": "C[C@H](CO)N1C[C@H](C)[C@@H](CN(C)C(=O)c2ccccc2)OCCCC[C@H](C)Oc2ccc(NS(=O)(=O)c3ccccc3)cc2C1=O", "cytotoxicity call": "inactive"}, {"smiles": "CCCCC(=O)C1CCCC=C1C(=O)O", "note": "(stereo not drawn)", "cytotoxicity call": "inactive"}, {"smiles": "COc1cccc(NC(=O)N2C[C@H](O)COC[C@@H]3O[C@@H](CC(=O)NCCCN4CCOCC4)CC[C@H]32)c1", "cytotoxicity call": "inactive"}, {"smiles": "O=C(C[C@@H]1C[C@@H]2c3cc(NC(=O)c4ccc5c(c4)OCO5)ccc3O[C@@H]2[C@H](CO)O1)NCc1ccc(Oc2ccccc2)cc1", "cytotoxicity call": "active"}, {"smiles": "C[C@@H]1CN([C@@H](C)CO)C(=O)c2cc(NC(=O)CCN3CCOCC3)ccc2O[C@H]1CN(C)C(=O)Nc1ccc2c(c1)OCO2", "cytotoxicity call": "inactive"}, {"smiles": "C[C@@H]1CCCCO[C@@H](CN(C)S(=O)(=O)c2ccc(F)cc2)[C@H](C)CN([C@H](C)CO)C(=O)c2cc(NC(=O)Nc3ccc(F)cc3)ccc2O1", "cytotoxicity call": "active"}, {"smiles": "CN(C)Cc1cn(CC[C@H]2CC[C@@H](NS(=O)(=O)c3ccccc3)[C@H](CO)O2)nn1", "cytotoxicity call": "inactive"}, {"smiles": "CNC[C@@H]1Oc2ccc(NS(=O)(=O)c3cn(C)cn3)cc2CC(=O)N([C@H](C)CO)C[C@@H]1C", "cytotoxicity call": "inactive"}, {"smiles": "C[C@H](CO)N1C[C@H](C)[C@H](CN(C)Cc2ccc(C(F)(F)F)cc2)Oc2ccc(NC(=O)Nc3cccc4ccccc34)cc2CC1=O", "cytotoxicity call": "inactive"}, {"smiles": "C[C@@H]1CCCCO[C@@H](CN(C)S(=O)(=O)c2ccc(Cl)cc2)[C@@H](C)CN([C@@H](C)CO)C(=O)c2cc(NC(=O)c3ccccc3)ccc2O1", "cytotoxicity call": "inactive"}, {"smiles": "COc1ccc(CN(C)C[C@@H]2Oc3ccc(NC(=O)Cn4cnnn4)cc3CC(=O)N([C@@H](C)CO)C[C@@H]2C)cc1", "cytotoxicity call": "inactive"}, {"smiles": "CC(C)N1CC[C@@H](CNCc2ccc(Oc3ccccc3)cc2)Oc2c(NC(=O)c3ccncc3)cccc2C1=O", "cytotoxicity call": "inactive"}, {"smiles": "COCC#Cc1ccc2c(c1)O[C@H](CN(C)S(=O)(=O)c1ccc(C)cc1)[C@@H](C)CN([C@H](C)CO)S2(=O)=O", "cytotoxicity call": "inactive"}, {"smiles": "Cc1ccc(S(=O)(=O)N(C)C[C@@H]2Oc3ccc(NC(=O)NC(C)C)cc3C(=O)N([C@H](C)CO)C[C@@H]2C)cc1", "cytotoxicity call": "inactive"}, {"smiles": "C[C@@H]1CCCCO[C@H](CN(C)S(=O)(=O)c2ccc(Cl)cc2)[C@@H](C)CN([C@@H](C)CO)C(=O)c2cc(NC(=O)Nc3ccc4c(c3)OCO4)ccc2O1", "cytotoxicity call": "inactive"}, {"smiles": "COCc1nc(C)c(CN)s1", "cytotoxicity call": "inactive"}, {"smiles": "C[C@@H]1CCCCO[C@@H](CN(C)C(=O)Nc2ccc(F)cc2)[C@@H](C)CN([C@@H](C)CO)C(=O)c2cc(NC(=O)NC3CCCCC3)ccc2O1", "cytotoxicity call": "active"}, {"smiles": "CN(C)CCOc1ccc(CN)cc1", "cytotoxicity call": "inactive"}, {"smiles": "Cc1noc(C)c1NC(=O)Nc1ccc2c(c1)CC(=O)N([C@H](C)CO)C[C@@H](C)[C@H](CN(C)Cc1ccc(C(=O)Nc3ccccc3N)cc1)O2", "cytotoxicity call": "inactive"}, {"smiles": "CO[C@H]1CN(C)C(=O)c2ccc(NC(=O)CC(F)(F)F)cc2OC[C@H](C)N(S(=O)(=O)c2cn(C)cn2)C[C@H]1C", "cytotoxicity call": "inactive"}, {"smiles": "COc1ccc(NC(=O)Nc2ccc3c(c2)C(=O)N([C@@H](C)CO)C[C@H](C)[C@@H](CN(C)Cc2ccc(Cl)c(Cl)c2)OCCCC[C@@H](C)O3)cc1", "cytotoxicity call": "inactive"}, {"smiles": "CO[C@@H]1[C@@H](O[C@@H]2O[C@H](C)[C@@H](O[C@H]3C[C@@](C)(O)[C@@H](OC(=O)CC(C)C)[C@H](C)O3)[C@H](N(C)C)[C@H]2O)[C@@H](CC=O)C[C@@H](C)[C@@H](O)/C=C\\C=C/C[C@@H](C)OC(=O)C[C@H]1OC(C)=O", "cytotoxicity call": "inactive"}, {"smiles": "C[C@@H]1CN([C@@H](C)CO)C(=O)Cc2cc(NC(=O)CCN3CCOCC3)ccc2O[C@@H]1CN(C)C(=O)NC1CCCCC1", "cytotoxicity call": "inactive"}, {"smiles": "CC1=CC(C)(C)N(C(=O)Nc2ccc(C)cc2)c2ccccc21", "cytotoxicity call": "inactive"}, {"smiles": "NS(=O)(=O)c1ccc(NC(=O)[C@H]2CCCNC2=O)cc1", "cytotoxicity call": "inactive"}, {"smiles": "C[C@@H]1CCCCO[C@@H](CN(C)S(=O)(=O)c2cccs2)[C@H](C)CN([C@H](C)CO)C(=O)c2cc(NS(=O)(=O)c3ccc(Cl)cc3)ccc2O1", "cytotoxicity call": "active"}]}]}
